Consider 94 molecules from ChEMBL document CHEMBL1201862, “PubChem BioAssay data set” (2004).

In all, about 400,000 compounds went through this assay and about 2,100 (0.53%) were called active. Another 14% or so got no clear call; they are omitted. How the calls were made is not given here. The entries come from a sample that favours actives as a whole.

Ataxin-2 (Homo sapiens), sequence (Q99700 whole entry): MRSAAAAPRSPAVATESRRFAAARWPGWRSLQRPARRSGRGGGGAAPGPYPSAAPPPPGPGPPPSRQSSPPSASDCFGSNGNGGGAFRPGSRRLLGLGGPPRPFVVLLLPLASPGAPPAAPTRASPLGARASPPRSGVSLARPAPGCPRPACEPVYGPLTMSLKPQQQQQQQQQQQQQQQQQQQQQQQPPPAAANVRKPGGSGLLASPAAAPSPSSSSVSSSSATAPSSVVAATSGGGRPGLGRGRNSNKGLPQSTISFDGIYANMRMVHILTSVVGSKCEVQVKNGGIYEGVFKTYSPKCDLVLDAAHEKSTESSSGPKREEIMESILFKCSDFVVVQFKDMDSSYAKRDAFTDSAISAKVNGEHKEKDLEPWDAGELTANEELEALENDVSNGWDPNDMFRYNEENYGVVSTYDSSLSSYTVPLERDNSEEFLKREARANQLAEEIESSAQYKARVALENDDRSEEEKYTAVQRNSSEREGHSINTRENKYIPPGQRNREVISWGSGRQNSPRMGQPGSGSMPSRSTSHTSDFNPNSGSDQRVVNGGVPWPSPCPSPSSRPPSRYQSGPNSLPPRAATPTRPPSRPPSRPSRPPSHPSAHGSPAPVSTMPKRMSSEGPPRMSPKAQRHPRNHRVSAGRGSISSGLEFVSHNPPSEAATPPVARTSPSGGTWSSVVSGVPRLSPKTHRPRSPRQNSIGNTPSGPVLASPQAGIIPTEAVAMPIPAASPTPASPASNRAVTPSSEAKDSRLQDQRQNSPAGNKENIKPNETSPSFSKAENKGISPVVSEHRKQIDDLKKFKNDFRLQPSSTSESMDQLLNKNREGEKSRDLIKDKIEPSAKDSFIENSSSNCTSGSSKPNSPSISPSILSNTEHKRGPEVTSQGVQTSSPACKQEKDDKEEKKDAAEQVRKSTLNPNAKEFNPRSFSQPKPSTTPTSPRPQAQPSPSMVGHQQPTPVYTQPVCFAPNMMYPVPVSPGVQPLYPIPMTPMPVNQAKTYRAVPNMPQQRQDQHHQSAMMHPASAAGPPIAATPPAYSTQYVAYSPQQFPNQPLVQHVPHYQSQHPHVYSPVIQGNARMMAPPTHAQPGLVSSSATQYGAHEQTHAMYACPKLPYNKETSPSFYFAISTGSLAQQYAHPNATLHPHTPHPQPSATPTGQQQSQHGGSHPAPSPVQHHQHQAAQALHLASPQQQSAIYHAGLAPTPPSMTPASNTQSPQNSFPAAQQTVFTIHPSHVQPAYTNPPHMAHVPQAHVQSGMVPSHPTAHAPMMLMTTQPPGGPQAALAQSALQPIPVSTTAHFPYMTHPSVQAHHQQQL

This experiment has as its target Ataxin-2 (Homo sapiens) (UniProt Q99700). Briefly: qHTS for Inhibitors of ATXN expression. The experiment is classed as functional. Background: qHTS replaces the single test concentration by a dilution series.
For `CN(C)/C=N/C(=S)Nc1ccc(Cl)cc1`, the Potency result is “inactive”.

As to `O=C1NC(Cc2ccc(O)cc2)c2nc3cc(F)c(F)cc3c(=O)n2-c2cc3ccccc3cc21` (centres undefined), the Potency was 35.5 µM (active).

On to `COc1ccc(/C=C/C(=O)Oc2ccc(/C=N/NC(=O)c3ccccc3)cc2)cc1OC`, for which the Potency was 31.6 µM (active).

On to `CCS(=O)(=O)N1CCN(Cc2c[nH]c3ccccc23)CC1`, for which the Potency result is “inactive”.

Take `O=C(O)c1ccc(Nc2c3ccccc3nc3ccccc23)cc1`: the Potency entry was “inactive”.

As to `COc1cccc(-n2cnnc2SCC(=O)NC2CC2)c1`, the Potency entry was “inactive”.

On to `O=C(N/N=C\c1c(O)ccc2ccccc12)c1cncc(Br)c1`, for which the Potency result was “inactive”.

In the case of `Cc1cc(C)c2c(N)c3cccc(C)c3nc2n1`, the Potency entry is “inactive”.

Take `Cc1ccc(Cn2c(C(=O)O)c(CNCc3ccc(OC(C)C)cc3)c3ccc(C)cc32)cc1`: the Potency is 35.5 µM (active).

Turning to `COc1ccc(CNc2oc(/C=C/c3cccc(OC)c3)nc2C#N)cc1`, the Potency entry is “inactive”.

`CCn1c(/C=C/c2ccc(O)cc2)nc2ccccc2c1=O`: the Potency result is “inactive”.

Regarding `CCNc1nc(N)c(C(=O)C23CC4CC(CC(C4)C2)C3)s1`, the Potency result is “inactive”.

Regarding `COc1ccccc1NS(=O)(=O)c1ccc(C)c(NC(=O)c2c(C)noc2C)c1`, the Potency entry was “inactive”.

Turning to `CNC(=O)c1cc2c(=O)n3cc(C)ccc3nc2n(C(C)C)c1=N`, the Potency result was “inactive”.

Take `Oc1ccccc1C=NN=Cc1c(O)ccc2ccccc12`: the Potency result is “inactive”.

As to `CC#CCN(Cc1ccco1)C(=O)C1CCC(=O)N(CCc2cccc(F)c2)C1` (centres undefined), the Potency result is “inactive”.

`O=C(COC(=O)c1ccc(Cl)nc1)Nc1ccc2c(c1)CCC2`: the Potency entry was “inactive”.

Consider `COc1ccc(CNC(=O)C/C(C)=N/NC(=O)c2ccc([N+](=O)[O-])cc2Cl)cc1`, for which the Potency result was “inactive”.

Take `CCN(CC(=O)NCc1ccc(F)cc1)C(=O)/C=C/c1cccs1`: the Potency entry was “inactive”.

Take `CCc1ccc(N(C(=O)c2ccco2)C(C(=O)NC2CCCC2)c2ccncc2)cc1` (centres undefined): the Potency result was “inactive”.

On to `Cc1ccc(Cc2cnc(NC(=O)/C(C#N)=C/c3ccc(-c4ccc([N+](=O)[O-])cc4)o3)s2)cc1`, for which the Potency was 22.4 µM (active).

For `C=CCn1c(=O)[nH]c2nc3cc(/N=C/N(C)C)c(C)cc3nc2c1=O`, the Potency entry is “inactive”.

Regarding `CN(CCOc1ccc(Cl)cc1)C(=O)c1ccccc1SCC(=O)N1CCCC1`, the Potency entry is “inactive”.

With `COc1ccc(/C=C/C(=O)Nc2ccc(S(=O)(=O)N3CCOCC3)cc2)c(OC)c1`, the Potency result is “inactive”.

For the molecule `CN(C(=O)COC(=O)c1cc(-c2ccc(Cl)s2)nc2ccccc12)C1CCS(=O)(=O)C1` (centres undefined), the Potency entry is “inactive”.

In the case of `CCOc1ccc(CCNC(=O)C2CCCN(c3nnc(C)c4c(C)n(-c5ccccc5)nc34)C2)cc1` (centres undefined), the Potency is 31.6 µM (active).

`CCOc1cc(-c2noc(-c3ccncc3)n2)cc(Br)c1OC`: the Potency is 44.7 µM (active).

With `CC(C)(C)[C@H](N)C(=O)N[C@H]1CCC2C3CC=C4C[C@@H](O)CC[C@]4(C)C3CC[C@@]21C` (some centres undefined), the Potency was 37.7 µM (active).

`NC(=O)c1ccc(NC(=O)COC(=O)c2c3c(nc4ccccc24)/C(=C\c2ccc4c(c2)OCO4)CCC3)cc1`: the Potency result is “inactive”.

With `COc1ccc(-c2nn(-c3ccccc3)cc2/C=C(\CC(=O)O)c2nc3ccccc3s2)cc1OC`, the Potency result was “inactive”.

For `CCc1ccc(S(=O)(=O)N2CCN(Cc3ccco3)CC2)cc1`, the Potency entry is “inactive”.

For `COc1ccc(OC)c([N+]2=C3SCCCN3C(O)(c3ccccc3)C2)c1` (centres undefined), the Potency entry is “inactive”.

As to `CCNc1ccc2c(Cl)cc(=O)oc2c1`, the Potency result is “inactive”.

`Cn1c2ccccc2c2nnc(N/N=C/c3ccc(O)cc3)nc21`: the Potency entry was “inactive”.

Turning to `COC(=O)c1c(-c2ccc(N(C)C)cc2)sc2ccc(OC)cc12`, the Potency result is “inactive”.

With `Cc1ccc2[nH]c(/C(C#N)=C\c3ccc([N+](=O)[O-])o3)nc2c1`, the Potency was 8.91 µM (active).

Turning to `CCOC(=O)c1sc2nc(C3CC3)cc(-c3ccc(F)cc3)c2c1N`, the Potency result is “inactive”.

With `CC(C)(C)c1cc(C(c2cccnc2)N2CCN(CCO)CC2)cc(C(C)(C)C)c1O` (centres undefined), the Potency was 25.1 µM (active).

Consider `CCOC(=O)c1c2ccc(OCC(=O)NN)cc2n2ccccc12`, for which the Potency result was “inactive”.

As to `C=CCC(Nc1ccccc1)C12C=CC(O1)C(C(=O)OC)=C2C(=O)OC` (centres undefined), the Potency is 39.8 µM (active).

Take `Cc1cc(/N=C/C=C2/N(C)c3ccccc3C2(C)C)n(CCC#N)n1`: the Potency is 15.8 µM (active).

With `Cc1ccc(Nc2nc(N)nc(CSc3nc4ccccc4s3)n2)cc1`, the Potency was 39.8 µM (active).

`C=CCO/C(O)=C1\C(C)=NC(SCC(=O)Nc2nccs2)=C(C#N)C1c1ccc(Cl)cc1` (centres undefined): the Potency entry was “inactive”.

Regarding `C/C(=N\NC(=S)Nc1cccc(C)c1)c1cc2ccccc2o1`, the Potency result is “inactive”.

As for `COC(=O)c1ccc(N/C=C\C(=O)c2ccc3c(c2)OCO3)cc1`, the Potency entry is “inactive”.

Consider `COc1cccc2c(=O)c3c(cnn3C)n(C)c12`, for which the Potency entry was “inactive”.

As for `Cc1ccccc1NS(=O)(=O)c1nnc(NC(=O)c2ccccc2C)s1`, the Potency entry is “inactive”.

`Cc1cccn2c(=O)c3cc(C(=O)NC4CCCC4)c(=N)n(CC4CCCO4)c3nc12` (centres undefined): the Potency entry is “inactive”.

For the molecule `CC1=NNC(=O)/C1=C\c1cn(-c2ccccc2)nc1-c1ccc(Cl)cc1`, the Potency is 10 µM (active).

In the case of `O=C(Nc1cccc(Cl)c1)NC1CC2CCC(C1)N2Cc1ccco1` (centres undefined), the Potency entry is “inactive”.

With `COc1ccc(-c2oc(NC(=O)CCl)c(C#N)c2-c2ccc(OC)cc2)cc1`, the Potency was 31.6 µM (active).

With `N#CC1=C(N)Oc2cc(N)ccc2C1c1ccccc1F` (centres undefined), the Potency result is “inactive”.

For the molecule `CC(C)Cc1ccc(C(C)CC2=CCC(CN(C)C)C2=O)cc1` (centres undefined), the Potency is 22.4 µM (active).

Consider `COc1ccc(S(=O)(=O)NCc2ccco2)cc1C(=O)N1CCOCC1`, for which the Potency entry was “inactive”.

Consider `O=C1CN(C(=O)NCC(=O)N2CCCC2)c2ccccc2N1`, for which the Potency entry was “inactive”.

As for `CCc1ccccc1-n1c(N)c(C(=O)OC)c2nc3ccccc3nc21`, the Potency result was “inactive”.

In the case of `COc1ccc(CN2C(=O)/C(=C\NNC(=O)c3cccnc3)c3ccccc3C2=O)cc1`, the Potency entry was “inactive”.

With `Oc1ccc2ccccc2c1N=Nc1ccccn1`, the Potency is 14.1 µM (active).

`CCCc1[nH]c2ccc(C#N)cc2c1CCC`: the Potency was 35.5 µM (active).

`CC1=CC(c2ccccc2)n2nc(NC(=O)CCCC(=O)O)nc2N1` (centres undefined): the Potency entry was “inactive”.

Take `N#C/C(=C\c1ccccc1C(=O)O)c1nc2ccccc2[nH]1`: the Potency result was “inactive”.

As for `CCCCCCSc1ccc(-c2nc3cnccn3c2NC2CCCCC2)cc1`, the Potency entry was “inactive”.

With `COC(=O)c1cc2nc(-c3ccc(C)cc3)cc(C(F)(F)F)n2n1`, the Potency entry was “inactive”.

For `Cc1ccc(NC2=C(C(=O)Nc3c(C)cc(C)cc3C)C(=N)C(C(=O)Nc3ccc(OC(F)(F)F)cc3)S2)cc1` (centres undefined), the Potency is 18.9 µM (active).

As for `Cc1ccc(S(=O)(=O)NCCCCCC(=O)NCCc2ccccc2)cc1`, the Potency result was “inactive”.

As for `COc1ccc2nc(NCCCNC(=O)c3cc(OC)c(OC)c(OC)c3)c(C#N)cc2c1`, the Potency result was “inactive”.

Consider `C=CCNC(=O)/C(C#N)=C/c1c(N2CCN(c3cccc(Cl)c3)CC2)nc2c(C)cccn2c1=O`, for which the Potency result was “inactive”.

As for `COc1ccccc1NC(=O)CSc1nnc(-c2ccoc2C)o1`, the Potency entry was “inactive”.

Take `COc1ccc(C2C=C(c3ccc(Br)cc3)Nc3nc(N4C(=O)CCC4=O)nn32)cc1` (centres undefined): the Potency result is “inactive”.

In the case of `Cc1nc2ccc(NS(=O)(=O)c3c(F)cc(F)cc3Br)cc2s1`, the Potency entry is “inactive”.

As for `COC(=O)c1cc(-c2ccc(Br)cc2)c2c(=O)n(C)c(=O)n(C)c2n1`, the Potency result is “inactive”.

Take `C=C1C(=O)O[C@@H]2C[C@@H](C)[C@@H]3C=CC(=O)[C@@]3(C)[C@@H](OC(C)=O)[C@H]12`: the Potency is 8.91 µM (active).

As for `O=C(OCC(=O)N1CCN(c2ccc(F)cc2)CC1)c1cnc2ccccc2n1`, the Potency entry was “inactive”.

`O=C(CSc1nc2cc(Cl)c(Cl)cc2[nH]1)c1ccc2c(c1)OCO2`: the Potency entry is “inactive”.

`COc1ccc(N2C(=O)/C(=C\NNS(=O)(=O)c3ccc(C)cc3)c3ccccc3C2=O)cc1OC`: the Potency entry is “inactive”.

For `CNC(=O)CSc1nc2ccccc2c(=O)n1C1CCCCC1`, the Potency entry is “inactive”.

Turning to `CCOC(=O)CSC1=NC(=O)/C(=C\c2ccc(OC(C)=O)cc2)S1`, the Potency was 28.2 µM (active).

In the case of `CCCCN1C(=O)C2Cc3c([nH]c4ccccc34)CN2C1=S` (centres undefined), the Potency entry was “inactive”.

As to `CCOc1ccc(S(=O)(=O)N(CC)CC(=O)N2CCCC2)cc1C`, the Potency result was “inactive”.

On to `COc1ccc(OC)c(/C=C/C(=O)Nc2ccc(C(=O)OCCC(C)C)cc2)c1`, for which the Potency entry is “inactive”.

For `COC(=O)C1Cc2ccccc2CN1C(=O)CCl` (centres undefined), the Potency is 42.3 µM (active).

Take `CCOC(O)=C(C(C)=N)C1CC(=O)NC1=O` (centres undefined): the Potency result is “inactive”.

For `CSc1nsc(SCC(=O)Nc2ccccc2C(N)=O)n1`, the Potency entry was “inactive”.

With `Cc1cc(C)c2cc(CN(Cc3nnnn3C3CCCCC3)CC3CCCO3)c(O)nc2c1` (centres undefined), the Potency was 22.4 µM (active).

For the molecule `O=C(COC(=O)c1ccccc1C(=O)c1ccc(Cl)c([N+](=O)[O-])c1)NC1CCCCCC1`, the Potency was 35.5 µM (active).

For the molecule `O=c1c2ccccc2[nH]c2ccc(F)cc12`, the Potency result is “inactive”.

Consider `Cc1cc(C)c2c(N)c(C(=O)Nc3nccs3)sc2n1`, for which the Potency entry is “inactive”.

Turning to `CN(C)/C=C1\Oc2ccc3ccccc3c2C1=O`, the Potency entry is “inactive”.

With `COc1ccccc1-c1nnc(Sc2nc([N+](=O)[O-])nn2C)o1`, the Potency is 11.2 µM (active).

On to `COC(=O)Cn1nnnc1-c1nc2cc(C)c(C)cc2nc1O`, for which the Potency result was “inactive”.

As to `COc1ccc(-c2cc(C(F)F)n3ncc(C(=O)Nc4cc(C)on4)c3n2)cc1`, the Potency result is “inactive”.

Consider `CCOc1ccc(/C=N/NC(=O)Cc2cccs2)cc1`, for which the Potency entry was “inactive”.

As for `CN(C)CCCNc1cc(C(C)(C)C)nc2c(-c3ccc(Cl)cc3)cnn12`, the Potency was 39.8 µM (active).

For the molecule `Cc1c(O)ccc2c(CN3CCN(C/C=C/c4ccccc4)CC3)cc(=O)oc12`, the Potency entry was “inactive”.
